In all, about 360,000 compounds went through this assay and about 9,100 (2.5%) were called active. Another 4% or so got no clear call; they are omitted. Cut-off read from the data, not from the text of the source: active = max response below about -50%; inconclusive = no clear call, values can overlap the other calls; inactive = above that. The list comes from a sample in which actives are over-represented; it also holds similar structures and randomly drawn compounds.
Target: D(3) dopamine receptor (Homo sapiens) (UniProt P35462)
Sequence (P35462 whole entry, looked up): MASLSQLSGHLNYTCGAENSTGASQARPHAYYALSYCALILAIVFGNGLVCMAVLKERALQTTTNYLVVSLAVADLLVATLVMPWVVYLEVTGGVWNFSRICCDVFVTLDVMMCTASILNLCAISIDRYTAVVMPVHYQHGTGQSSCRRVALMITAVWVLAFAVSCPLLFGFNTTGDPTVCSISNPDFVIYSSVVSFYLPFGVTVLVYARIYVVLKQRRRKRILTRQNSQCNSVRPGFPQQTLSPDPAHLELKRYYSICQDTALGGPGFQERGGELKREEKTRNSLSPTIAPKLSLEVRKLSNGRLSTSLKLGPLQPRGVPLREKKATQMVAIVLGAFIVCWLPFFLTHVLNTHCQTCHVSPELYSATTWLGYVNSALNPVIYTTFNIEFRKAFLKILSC
Experiment: qHTS of D3 Dopamine Receptor Antagonist: qHTS
Details: D3R cells, DiscoveRx beta-arrestin luminescence, antagonist mode; stronger effect = lower value
Outline: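 Cells plated overnight at 1500 cells/well, then exposed to library compounds with dopamine controls for 90 minutes at 37 degrees C. DiscoveRx reagent added for 30–60 minutes at room temperature; luminescence read, quantitative HTS format.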
% is set by controls: 0 for no effect and ±100 for the full control effect.

SMILES | max response, negative = inhibition
CN1C(=O)/C(=N/OC(=O)c2ccccc2Br)c2ccccc21 | 0.409% (inactive)
CC(=O)Nc1ccc(CNc2nc(NCCN(C)C)nc3cc(-c4ccccc4)sc23)cc1 | -24.6% (inactive)
COc1ccc(Cl)cc1NC(=O)CN(C)C(=O)c1cn(-c2ccccc2)nc1-c1cccs1 | 0.189% (inactive)
CN(C)CCCOc1ccc(-c2ccc3nccn3c2)cn1 | 1.66% (inactive)
Cn1cnc(S(=O)(=O)N2C[C@@H](O)COC[C@@H]3O[C@H](CC(=O)NC4CCC4)CC[C@H]32)c1 | 17.2% (inactive)
COc1cc2c(cc1OC)CN(CC(=O)Nc1ccc(F)cc1)CC2 | -16.8% (inactive)
COc1cccc(-c2cnc3c(NC(C)=O)cc(-c4cc(F)ccc4OC)cn23)c1 | -14.2% (inactive)
CCOC(=O)N1CCN(C(=O)C[C@@H]2C[C@@]3(C(=O)OC)CC(C)(C)CC=C3N(Cc3ccco3)C2=O)CC1 | -6.32% (inactive)
CC1(C(=O)NS(=O)(=O)c2ccccc2)CCN1C(=O)Cc1ccc(-c2ccccc2)cc1 (configuration not stated) | -7.77% (inactive)
O=C1c2ccccc2C(=O)c2c1cccc2N1CCN(Cc2ccccc2)CC1 | -83% (active)
CCN(Cc1ccncc1)C(=S)Nc1ccccc1C | 27.7% (inactive)
CC(C)n1ncc2c(C(=O)N3CCN(Cc4cccs4)CC3)cc(C3CC3)nc21 | -22.9% (inactive)
Cc1ccc(CCC(=O)Nc2ncc(Cc3cc(Cl)ccc3Cl)s2)o1 | -12.7% (inactive)
CCN(CC)c1ccc(/C=N/NC(=O)c2cnccn2)c(O)c1 | -57.7% (active)
O=C(CCCn1c(=O)[nH]c2cc(Cl)ccc2c1=O)NCCN1CCN(c2ccccc2)CC1 | -29.2% (inactive)
COc1ccccc1CNC(=O)CCCNS(=O)(=O)c1cccc2nsnc12 | -0.0929% (inactive)
C[C@H](CO)N1C[C@H](C)[C@@H](CN(C)S(=O)(=O)c2ccc(F)cc2)OCc2cnnn2CCCC1=O | -22.3% (inactive)
Cc1nc(Nc2ccc3c(c2)OCCO3)c2nnn(Cc3ccccc3Cl)c2n1 | -26.4% (inactive)
Cc1cccc(C(=O)NC2CCN(CC(=O)Nc3cccc(Cl)c3)CC2)c1 | -13.9% (inactive)
Cc1sc2nc(-c3ccccc3F)oc(=O)c2c1C | 0% (inactive)
CC1CN(C(=O)CCC(=O)NC2CCN(Cc3ccccc3)CC2)c2ccccc2O1 (configuration not stated) | -13.6% (inactive)

SMILES | max response, negative = inhibition
Cc1ccccc1OCC(=O)Nc1ccc(N2CCN(C(=O)C(C)C)CC2)c(Cl)c1 | 26.3% (inactive)
COC(=O)c1c(NC(=O)c2c(Cl)cnn2C)sc(C)c1C | 11.6% (inactive)
O=C(Cc1ccc(-n2c(=O)[nH]c3ccccc3c2=O)cc1)N1CCN(c2cccc(Cl)c2)CC1 | 36.6% (inactive)
COc1ccccc1-c1cc(NC(C)=O)c2ncc(-c3ccc(F)cc3)n2c1 | 0% (inactive)
COc1ccc(-c2[nH][nH]c(=O)c2NC(=O)c2ccc([N+](=O)[O-])cc2)cc1 | -25.3% (inactive)
COc1ccccc1N1CCN(CC(=O)NC(=O)NCc2ccco2)CC1 | -22.2% (inactive)
Cc1[nH]c2ccccc2c1C(=O)CN1CC(C)CC(C)C1 (configuration not stated) | -3.3% (inactive)
COc1ccc(Nc2oc(-c3ccccc3Cl)nc2C#N)cc1 | -54.1% (active)
C=CCn1nc(C(=O)OCC)cc1-c1sc(NC(=O)c2ccccc2)nc1C | 26.8% (inactive)
N#Cc1cccc(NC(=O)c2cc(C3CCCCN3C(=O)CCc3ccccc3)on2)c1 (configuration not stated) | -8.91% (inactive)
Cc1ccc(N=Cc2c(O)n(-c3nccs3)c(=O)c3ccccc23)c(C)c1 | 7.33% (inactive)
Cc1cccc(C)c1OCCN1CCOCC1 | 21.2% (inactive)
Cc1ccccc1C(OCC(O)CN1CCCCC1CCO)c1ccccc1 (configuration not stated) | -53.3% (active)
CCCCN(C(C)=O)c1ccc2c(c1)C1CC2CCN1Cc1ccccc1 (configuration not stated) | -22% (inactive)
O=C(N/N=C/c1ccc(O)cc1)/C(=C/c1ccc([N+](=O)[O-])cc1)NC(=O)c1ccccc1 | -52.3% (active)
CCC(CC)C(=O)N1CC(=O)Nc2ccc(Br)cc2C1c1ccccc1 (configuration not stated) | 4.84% (inactive)
CCc1ccccc1NC(=S)N(CCN1CCCCCC1)Cc1ccco1 | -28.8% (inactive)
CC(=O)NC1C(OCc2ccccc2)OC(COC(C)=O)C(OC(C)=O)C1OC(C)=O (configuration not stated) | -50.8% (active)
CCOC(=O)C1Sc2[nH]c(=O)sc2C(c2ccc(Cl)cc2)C1C(=O)OCC (configuration not stated) | -67.4% (active)
O=C(C[n+]1cc(-c2ccc(Cl)c(Cl)c2)n2c1CCC2)c1cccs1 | -18.5% (inactive)
CNc1cc(-c2c(OC)cccc2OC)ncn1 | -17.3% (inactive)

Source: PubChem BioAssay AID652054 (National Center for Advancing Translational Sciences (NCATS), 2013)
